Laboratory results published in PubChem BioAssay (NCI).
The panel holds about 83,000 compounds, 20% with a hit somewhere; the sample as a whole holds those more often.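 Growth was measured after 48 h exposure to one concentration of compound in 96-well plates. Values under 10 count as active.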 Calls of active or inactive are those of the source.

What was measured:
Test in all cases: NCI-60 one-dose screen, 48 h (100 = growth as untreated, 0 = no growth, -100 = all killed)
Conditions in all cases: 10 µM unless noted
[1] = system: T-47D breast
[2] = system: MDA-MB-435 melanoma
[3] = system: MCF7 breast
[4] = system: HCT-116 colon
[5] = system: HCC-2998 colon
[6] = system: KM12 colon
[7] = system: MDA-MB-468 breast
[8] = system: SW-620 colon
[9] = system: BT-549 breast

Measured: growth

N#Cc1c(-c2ccccc2Cl)cc(-c2ccc3ccccc3c2)[nH]c1=O
inactive: [2] 61.7% | [3] 44.4% | [4] 17.9% | [5] 49.1% | [6] 74.4%
active: [1] -21.3% | [7] 5.01%

COc1ccc(-c2nc3cc(C)ccc3n2CC(=O)N=Nc2c(O)[nH]c3ccccc23)cc1
active: [8] 6.89% | [4] -95.1% | [7] -0.636%
inactive: [1] 28.9% | [2] 12.4% | [3] 20% | [5] 26.8% | [6] 14.1%

CCOP(=O)(OCCCl)c1nc(-c2ccc(C)cc2)oc1NCc1ccccc1 (configuration not stated)
inactive: [9] 92% | [2] 87.2% | [8] 86.5% | [3] 50.3% | [4] 63.3% | [5] 94.6% | [6] 77.6% | [7] 62.9%

COc1cc(-c2ccc(/C=N/NC(=O)c3[nH]c4ccc(Br)cc4c3-c3ccccc3)s2)cc(OC)c1OC
inactive: [9] 85.9% | [2] 92.2% | [3] 72.1% | [4] 68.2% | [5] 101% | [6] 82.3% | [7] 96.7%

COc1cc(/C=C/C(=O)c2ccccc2)ccc1Oc1nc(Nc2ccc(F)cc2)nc(N(C)C)n1
inactive: [2] 24.9% | [5] 59% | [6] 40.8% | [7] 21.5%
active: [9] -6.57% | [8] -0.837% | [3] 5.96% | [4] -83.1%

CC1=C(C(=O)OC(C)C)C(c2cccc(O)c2)NC(=S)N1 (configuration not stated)
inactive: [9] 127% | [2] 104% | [3] 90.6% | [4] 102% | [5] 105% | [6] 106% | [7] 92%

O=C(NNc1ccccc1)n1c(=O)c2ccccc2c(=O)n1-c1ccccc1
inactive: [9] 90% | [2] 97.8% | [3] 88.3% | [4] 79.2% | [5] 108% | [6] 93.3% | [7] 99%

O=c1onc(-c2cc3ccccc3nc2Cl)n1-c1cccc2ccccc12
active: [2] -11.8%
inactive: [9] 28.5% | [8] 29.7% | [3] 21.4% | [4] 40.2% | [5] 71.1% | [6] 44.2%

COc1ccc2[nH]cc(-c3cc(N)n4nc(-c5cn(C)c6ccccc56)cc4n3)c2c1
active: [2] -81% | [8] -46.1% | [3] -82.2% | [4] -85.9% | [5] -81.3% | [6] -69.9% | [7] -80.1%

COc1cc(-c2nc3cc(Cl)c(Cl)cc3[nH]2)ccc1OCc1nnc(-c2cccs2)o1
active: [3] 3.79%
inactive: [2] 55.2% | [8] 33% | [4] 29% | [5] 43.9% | [6] 71.5% | [7] 46.4%

COc1ccc2oc3c4[nH]c5ccccc5c4c4c(c3c2c1)C(=O)N(C(=O)OC(C)(C)C)C4=O
active: [9] -44.2% | [2] -26.4% | [8] 6.81% | [3] -25.9% | [4] 1.65% | [6] -18.9% | [7] -22.9%
inactive: [5] 23.2%

O=C(N/N=C/c1ccc(-c2ccc(O)cc2)o1)c1[nH]c2ccc(Br)cc2c1-c1ccccc1
active: [9] -13.3% | [2] -14.7% | [3] -3.44% | [4] 4.35% | [5] -23.6% | [6] 2.17% | [7] -16.6%

C=C1CCC2C3(C)COC(c4cc(F)cc(F)c4)OC3CCC2(C)C1CC(O)C1=CCOC1=O (configuration not stated)
active: [9] -12.9% | [8] -44.2% | [4] -33.8%
inactive: [2] 60% | [3] 15.3% | [5] 45.8% | [6] 60.5% | [7] 70.7%

CCCCCCCCOc1cccc(S(=O)(=O)Nc2ccc(C)cc2C(=O)O)c1
inactive: [9] 115% | [2] 98.5% | [8] 96.5% | [3] 89.8% | [4] 85.1% | [5] 119% | [6] 96.9% | [7] 81.8%

O=c1c2ccccc2nc(-c2ccccc2)n1/N=C/c1ccc2ccccc2c1
inactive: [9] 51.8% | [2] 55% | [3] 34.2% | [4] 22.1% | [5] 57.5% | [6] 45%

C=C1CC[C@@H]2[C@]3(C)COC(c4cn[nH]c4-c4ccc(Br)cc4)O[C@@H]3CC[C@@]2(C)[C@@H]1C/C=C1/C(=O)OCC1O (some centres not stated)
active: [9] -96.6% | [2] -64.4% | [8] -70.5% | [4] -93.5% | [5] -98% | [6] -64.3% | [7] -85.9%

Cn1cc(-c2nc(N)nnc2-c2c[nH]c3ccc(F)cc23)c2cccnc21
inactive: [9] 38% | [2] 49.6% | [8] 46.7% | [3] 21.2% | [4] 43.2% | [5] 72.8% | [6] 60.9%
active: [7] 7.74%

Nc1n[nH]c2cccc(C#Cc3cccc(NC(=O)c4cccc(Cl)c4)c3)c12
inactive: [2] 22.7% | [8] 42.1% | [3] 15.9% | [4] 12.3% | [5] 30.4% | [6] 20.2% | [7] 46%

Cc1occc1C(=O)NN1C(=O)/C(=C/C=C/c2ccc([N+](=O)[O-])o2)SC1=S
active: [9] -91% | [2] -66.2% | [8] -43.2% | [3] -33% | [4] -73.2% | [5] -75% | [6] -66.2% | [7] -52.3%

Cc1cccc(Nc2nc3ccccc3nc2/C=C/c2ccc(F)cc2)c1
inactive: [9] 99.2% | [2] 96.8% | [3] 60.9% | [4] 81% | [5] 94.2% | [6] 96.5% | [7] 90%

Cn1cc(-c2cc(N)n3nc(-c4cn(C)c5ncc(Br)cc45)cc3n2)c2cc(Br)cnc21
inactive: [9] 34.8%
active: [2] -37.8% | [8] -68.6% | [4] -76.3% | [5] -38.3% | [6] -3.78% | [7] -84.2%

Cn1cc(-c2nc(N)nnc2-c2c[nH]c3ccc(F)cc23)c2cc(Br)cnc21
inactive: [8] 17.2%
active: [9] -42.4% | [2] -39.4% | [3] 4.55% | [4] -14.8% | [5] -40.9% | [6] -21.7% | [7] -20.2%

C=C1CC[C@@H]2[C@]3(C)COC(c4cn(-c5ccccc5)nc4-c4ccccc4)O[C@@H]3CC[C@@]2(C)[C@@H]1C/C=C1/C(=O)OC[C@H]1O (some centres not stated)
active: [9] -88.9% | [2] -65.9% | [3] -9.94% | [4] -97.5% | [5] -97.7% | [6] -56.2% | [7] -90.1%

C=C1CCC2C3(C)COC(c4ccccc4)OC3CCC2(C)C1CC(NCc1ccccc1)C1=CCOC1=O (configuration not stated)
inactive: [9] 73.4% | [2] 85% | [3] 70.2% | [4] 69% | [5] 81.2% | [6] 85.6% | [7] 49.3%

Cc1cc(C)cc(NC(=O)Cn2cc(COn3nnc4ccccc43)nn2)c1
inactive: [9] 108% | [2] 100% | [8] 115% | [3] 99.5% | [4] 103% | [5] 104% | [6] 114% | [7] 98.7%

COC(=O)/C=C/c1cccc2c1C(=O)NC(C)(c1cc3cc4ccccc4cc3oc1=O)N2 (configuration not stated)
inactive: [9] 45.2% | [2] 76.1% | [8] 54.3% | [3] 47.2% | [4] 44.5% | [5] 68.5% | [6] 53.7% | [7] 41%

CC1(C)CC[C@]2(C(=O)O)CC[C@]3(C)C(=CCC4[C@@]5(C)C[C@@H](O)[C@@H]6OC(c7ccco7)OC[C@@]6(C)C5CC[C@]43C)C2C1 (some centres not stated)
active: [7] 8.23%
inactive: [9] 13.9% | [2] 12.2% | [8] 23.6% | [3] 21% | [4] 11.8% | [5] 34% | [6] 17.3%

S=C(Nc1ccc(OCc2nc3ccccc3[nH]2)cc1)NC1CCCCC1
inactive: [2] 105% | [8] 120% | [3] 75.3% | [4] 102% | [5] 111% | [6] 82.1% | [7] 107%
